Reference: PubChem BioAssay AID1159580 (chemical genetic matrix, 2015)
The campaign covered roughly 5,500 compounds. About 2,000 (36%) were called active. Inconclusive results (about 18%) are left out. No stated cut-off is given here; in the data, active means normalized growth mostly below about 0.91 (no sharp cut-off); inconclusive means no clear call, values can overlap the other calls; inactive means mostly above about 0.92. This is one part of the list.

Test: chemical genetic growth profiling, strain panel (AID 1159580);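 further: tested at 20 µM; growth read once vehicle control cultures reached saturation at 30 °C; 1 = growth at the plate median or of vehicle wells; lower values mean less growth of the strain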
Details: S. cerevisiae deletion strains, growth OD

Measured: normalized growth

CC(C)(OC(=O)c1ccccc1)[C@@H]1Cc2cc3ccc(=O)oc3cc2O1
inactive: locus YBR021W, strain FUR4, active compounds read low 0.939 | locus YBR229C, strain ROT2, active compounds read low 0.986 | locus YCL029C, strain bik1, active compounds read low 1.01 | locus YDL035C, strain GPR1, active compounds read low 0.927 | locus YDL074C, strain BRE1, active compounds read low 0.95 | locus YDL101C, strain DUN1, active compounds read low 0.975 | locus YDL185W, strain tfp1, active compounds read low 0.956 | locus YDL192W, strain arf1, active compounds read low 0.982 | locus YDR101C, strain arx1, active compounds read low 0.975 | locus YDR150W, strain NUM1, active compounds read low 0.989 | locus YDR318W, strain mcm21, active compounds read low 0.954 | locus YDR388W, active compounds read low 0.994 | locus YDR502C, strain sam2, active compounds read low 0.956 | locus YEL061C, strain CIN8, active compounds read low 0.992 | locus YER110C, active compounds read low 0.973 | locus YER155C, strain BEM2, active compounds read low 0.999 | locus YER167W, strain BCK2, active compounds read low 0.991 | locus YGL078C, strain dbp3, active compounds read low 0.957 | locus YGL086W, strain mad1, active compounds read low 0.987 | locus YGL248W, strain PDE1, active compounds read low 0.94 | locus YGR078C, strain PAC10, active compounds read low 0.945 | locus YGR135W, strain pre9, active compounds read low 0.951 | locus YGR229C, strain SMI1, active compounds read low 0.885 | locus YGR252W, strain gcn5, active compounds read low 0.805 | locus YHR030C, strain SLT2, active compounds read low 0.989 | locus YHR079C, strain IRE1 (second series), active compounds read low 1 | locus YHR094C, strain hxt1, active compounds read low 1 | locus YHR129C, strain ARP1, active compounds read low 0.989 | locus YHR200W, strain rpn10, active compounds read low 0.976 | locus YIL066C, strain RNR3, active compounds read low 0.927 | locus YIL073C, strain SPO22, active compounds read low 0.945 | locus YIL125W, strain kgd1, active compounds read low 1 | locus YIR030C, strain dcg1, active compounds read low 0.988 | locus YJL095W, strain BCK1, active compounds read low 0.89 | locus YJL134W, strain LCB3, active compounds read low 0.989 | locus YJL168C, strain set2, active compounds read low 0.983 | locus YJL187C, strain SWE1 (second series), active compounds read low 0.958 | locus YJR043C, strain POL32, active compounds read low 0.978 | locus YJR075W, strain HOC1, active compounds read low 0.976 | locus YKL009W, strain mrt4, active compounds read low 0.958 | locus YKL068W, active compounds read low 0.992 | locus YKL085W, strain MDH1 (second series), active compounds read low 1 | locus YKL085W, strain MDH1, active compounds read low 1 | locus YKR001C, strain vps1, active compounds read low 0.997 | locus YLR039C, strain RIC1, active compounds read low 1.05 | locus YLR058C, strain SHM2, active compounds read low 0.975 | locus YLR102C, strain apc9, active compounds read low 0.984 | locus YLR262C, strain YPT6, active compounds read low 1.02 | locus YLR268W, strain sec22, active compounds read low 0.977 | locus YLR330W, strain CHS5, active compounds read low 0.976 | locus YLR342W, strain FKS1 (second series), active compounds read low 1.01 | locus YLR371W, strain rom2, active compounds read low 0.994 | locus YML016C, strain PPZ1, active compounds read low 0.982 | locus YML032C, strain rad52, active compounds read low 0.97 | locus YML124C, strain tub3, active compounds read low 0.974 | locus YMR078C, strain ctf18, active compounds read low 0.976 | locus YMR223W, strain ubp8, active compounds read low 0.945 | locus YMR307W, strain GAS1, active compounds read low 0.895 | locus YNL067W, strain RPL9B, active compounds read low 0.96 | locus YNL128W, strain TEP1, active compounds read low 0.981 | locus YNL233W, strain BNI4, active compounds read low 0.968 | locus YNL250W, strain rad50, active compounds read low 0.991 | locus YNL271C, strain bni1, active compounds read low 0.938 | locus YNL298W, strain CLA4, active compounds read low 0.942 | locus YNL307C, strain MCK1, active compounds read low 0.975 | locus YNL322C, strain KRE1, active compounds read low 0.984 | locus YNR052C, strain pop2, active compounds read low 0.983 | locus YOL006C, strain TOP1, active compounds read low 0.761 | locus YOL012C, strain htz1 1.01 | locus YOL147C, strain pex11, active compounds read low 0.986 | locus YOR061W, strain CKA2, active compounds read low 0.976 | locus YOR069W, strain VPS5, active compounds read low 0.983 | locus YOR136W, strain idh2, active compounds read low 0.987 | locus YOR144C, strain elg1, active compounds read low 0.973 | locus YOR316C, strain cot1, active compounds read low 0.976 | locus YPL241C, strain CIN2, active compounds read low 0.982 | locus YPR119W, strain clb2, active compounds read low 0.993 | locus YPR141C, strain kar3, active compounds read low 0.995 | locus YPR163C, strain tif3, active compounds read low 0.973 | locus YPR167C, strain met16, active compounds read low 0.98 | strain wtn01, active compounds read low 0.986
active: locus YDR162C, strain NBP2, active compounds read low 0.834 | locus YLR418C, strain cdc73, active compounds read low 0.828 | locus YOR184W, strain ser1, active compounds read low 0.861
